The values that follow come from publication PMC7862700, “An all-to-all approach to the identification of sequence-specific readers for epigenetic DNA modifications on cytosine”.

Holding throughout (experiment): DAPPL (digital affinity profiling via proximity ligation, sequencing); 10 mM Tris-HCl pH 7.5, 50 mM NaCl, 1 mM DTT, 4% glycerol, room temperature, 30 min; GST-TFs on glutathione beads, 16-mer random dsDNA library, 0.1% formaldehyde crosslink after washing; high values mean tight binding
Holding throughout (details): protein: recombinant; tags: N-terminal GST; dsDNA, one strand shown

Assay [1] concerns the target T1, FLI1 (Homo sapiens, UniProt Q01543 1-452).
T1 sequence: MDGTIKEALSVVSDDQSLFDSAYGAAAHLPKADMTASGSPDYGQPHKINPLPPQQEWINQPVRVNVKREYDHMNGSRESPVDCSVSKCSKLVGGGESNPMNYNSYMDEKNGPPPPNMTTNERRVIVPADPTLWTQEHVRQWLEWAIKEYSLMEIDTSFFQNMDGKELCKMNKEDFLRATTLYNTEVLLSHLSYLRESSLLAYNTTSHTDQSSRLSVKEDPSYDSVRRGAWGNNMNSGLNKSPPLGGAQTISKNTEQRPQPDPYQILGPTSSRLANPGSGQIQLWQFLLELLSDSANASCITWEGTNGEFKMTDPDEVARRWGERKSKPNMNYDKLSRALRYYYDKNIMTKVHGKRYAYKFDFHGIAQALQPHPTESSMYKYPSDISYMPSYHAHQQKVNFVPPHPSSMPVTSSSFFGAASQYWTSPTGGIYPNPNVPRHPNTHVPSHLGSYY
A digest of the protocol:
(§1)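 Binding signal is each hexamer's read frequency for a factor divided by its frequency in the tag-only sample. The factors were GST-fused human transcription factors from yeast, captured on glutathione beads, DNA-barcoded and pooled with that sample. Pools were incubated with 200 nmole of a random double-stranded 16-mer DNA library in Tris/NaCl/DTT/glycerol buffer at room temperature for 30 min, then washed, crosslinked with 0.1% formaldehyde, proximity-ligated with BsaI/T4 ligase (1 h, 37 °C), PCR-amplified and sequenced on an Illumina NextSeq500.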

Assay [2] addresses T2, ELK1 (Homo sapiens, UniProt P19419 1-428).
T2 sequence: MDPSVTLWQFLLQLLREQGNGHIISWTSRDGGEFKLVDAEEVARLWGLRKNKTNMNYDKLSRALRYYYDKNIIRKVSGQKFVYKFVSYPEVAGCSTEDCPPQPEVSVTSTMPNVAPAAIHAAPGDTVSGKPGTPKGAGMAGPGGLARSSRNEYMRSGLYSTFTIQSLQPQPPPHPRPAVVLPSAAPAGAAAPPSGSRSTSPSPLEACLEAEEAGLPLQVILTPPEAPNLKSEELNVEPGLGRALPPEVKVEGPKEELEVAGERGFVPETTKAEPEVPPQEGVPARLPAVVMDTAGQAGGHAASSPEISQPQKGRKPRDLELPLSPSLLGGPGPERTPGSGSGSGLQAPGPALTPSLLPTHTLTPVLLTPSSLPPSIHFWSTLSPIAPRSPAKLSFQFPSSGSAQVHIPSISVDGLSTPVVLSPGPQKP
In a few lines:
as §1

Assay [3] has as its target T3, GABPA (Homo sapiens, UniProt Q06546 1-454).
T3 sequence: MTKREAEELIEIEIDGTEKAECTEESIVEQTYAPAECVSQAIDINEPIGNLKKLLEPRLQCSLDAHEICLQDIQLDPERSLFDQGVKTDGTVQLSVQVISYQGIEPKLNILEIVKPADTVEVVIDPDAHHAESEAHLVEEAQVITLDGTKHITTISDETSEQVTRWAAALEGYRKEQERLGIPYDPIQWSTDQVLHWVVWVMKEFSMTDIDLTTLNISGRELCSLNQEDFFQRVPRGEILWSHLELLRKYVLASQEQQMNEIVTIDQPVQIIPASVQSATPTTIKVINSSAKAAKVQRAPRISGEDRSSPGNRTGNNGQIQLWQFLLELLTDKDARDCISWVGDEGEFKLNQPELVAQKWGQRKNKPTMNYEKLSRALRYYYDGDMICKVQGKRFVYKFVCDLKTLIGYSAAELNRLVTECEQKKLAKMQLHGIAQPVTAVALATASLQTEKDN
A digest of the protocol:
as §1

The target in assay [4] is T4, ERG (Homo sapiens, UniProt P11308 1-479).
T4 sequence: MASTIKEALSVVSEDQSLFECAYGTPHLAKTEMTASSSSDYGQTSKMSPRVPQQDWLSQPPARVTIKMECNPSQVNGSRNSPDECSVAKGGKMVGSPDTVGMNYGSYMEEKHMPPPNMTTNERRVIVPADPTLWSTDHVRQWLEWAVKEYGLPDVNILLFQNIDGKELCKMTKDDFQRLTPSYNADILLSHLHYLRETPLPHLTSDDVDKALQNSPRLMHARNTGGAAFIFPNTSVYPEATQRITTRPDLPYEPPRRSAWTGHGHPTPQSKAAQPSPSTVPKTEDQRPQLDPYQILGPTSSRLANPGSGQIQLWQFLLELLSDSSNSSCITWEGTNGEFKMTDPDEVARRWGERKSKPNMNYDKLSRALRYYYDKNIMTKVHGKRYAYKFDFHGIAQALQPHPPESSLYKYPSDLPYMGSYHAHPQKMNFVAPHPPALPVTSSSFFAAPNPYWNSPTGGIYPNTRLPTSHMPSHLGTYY
A digest of the protocol: as §1

The target of assay [5] is ELF1 (Homo sapiens, UniProt P32519 1-619). A digest of the protocol: as §1
Sequence of ELF1 (P32519 whole entry): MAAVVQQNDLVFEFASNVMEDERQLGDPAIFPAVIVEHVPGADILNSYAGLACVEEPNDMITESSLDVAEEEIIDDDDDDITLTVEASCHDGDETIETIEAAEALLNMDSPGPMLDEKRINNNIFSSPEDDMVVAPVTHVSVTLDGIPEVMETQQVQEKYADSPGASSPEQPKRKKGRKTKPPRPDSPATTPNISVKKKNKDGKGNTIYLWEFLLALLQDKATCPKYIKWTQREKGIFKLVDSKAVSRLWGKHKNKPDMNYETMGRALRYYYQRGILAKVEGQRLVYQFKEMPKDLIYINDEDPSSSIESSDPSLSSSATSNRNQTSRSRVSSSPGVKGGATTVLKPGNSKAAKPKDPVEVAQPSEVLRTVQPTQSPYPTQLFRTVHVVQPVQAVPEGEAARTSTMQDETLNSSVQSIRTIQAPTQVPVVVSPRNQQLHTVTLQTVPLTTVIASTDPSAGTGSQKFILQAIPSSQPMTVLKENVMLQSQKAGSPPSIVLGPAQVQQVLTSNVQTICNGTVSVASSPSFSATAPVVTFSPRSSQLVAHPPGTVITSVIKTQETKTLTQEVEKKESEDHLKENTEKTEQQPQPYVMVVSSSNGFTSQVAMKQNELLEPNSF
Assay [6] has as its target T5, EHF (Homo sapiens, UniProt Q9NZC4 1-300).
T5 sequence: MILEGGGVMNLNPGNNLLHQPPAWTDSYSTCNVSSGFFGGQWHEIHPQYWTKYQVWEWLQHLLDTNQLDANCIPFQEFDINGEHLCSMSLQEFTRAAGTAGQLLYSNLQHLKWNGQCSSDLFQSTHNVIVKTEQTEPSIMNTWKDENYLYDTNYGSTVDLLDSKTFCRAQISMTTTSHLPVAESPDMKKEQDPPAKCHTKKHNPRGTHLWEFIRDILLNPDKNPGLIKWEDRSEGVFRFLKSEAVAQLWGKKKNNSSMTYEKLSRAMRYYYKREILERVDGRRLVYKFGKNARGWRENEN
In a few lines:
as §1

Assay [7] concerns the target SPI1 (Homo sapiens, UniProt P17947 1-270). A digest of the protocol: as §1
Assay [8] concerns the target SPIB (Homo sapiens, UniProt Q01892 1-262). In a few lines:
as §1

In assay [9] the target is T6, ELK3 (Homo sapiens, UniProt P41970 1-407).
T6 sequence: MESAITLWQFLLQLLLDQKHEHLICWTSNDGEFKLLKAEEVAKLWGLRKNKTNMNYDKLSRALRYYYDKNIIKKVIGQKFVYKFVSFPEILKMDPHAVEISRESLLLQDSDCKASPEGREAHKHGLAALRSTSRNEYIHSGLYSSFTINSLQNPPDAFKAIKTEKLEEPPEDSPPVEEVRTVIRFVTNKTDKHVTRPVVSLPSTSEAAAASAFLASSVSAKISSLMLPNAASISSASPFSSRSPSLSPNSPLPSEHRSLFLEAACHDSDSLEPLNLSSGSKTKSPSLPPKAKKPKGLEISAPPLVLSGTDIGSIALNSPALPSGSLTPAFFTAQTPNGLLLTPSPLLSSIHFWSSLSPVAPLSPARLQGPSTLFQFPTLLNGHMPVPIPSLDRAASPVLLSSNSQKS
In a few lines: as §1

Assay [10] deals with T7, FEV (Homo sapiens, UniProt Q99581 1-238).
T7 sequence: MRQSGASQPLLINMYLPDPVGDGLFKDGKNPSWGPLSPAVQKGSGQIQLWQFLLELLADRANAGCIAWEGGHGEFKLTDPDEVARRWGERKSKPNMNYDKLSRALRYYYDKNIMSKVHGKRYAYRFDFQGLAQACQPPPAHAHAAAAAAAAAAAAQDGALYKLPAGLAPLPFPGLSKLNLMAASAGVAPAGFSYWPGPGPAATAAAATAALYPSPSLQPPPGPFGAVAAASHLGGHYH
A digest of the protocol:
as §1

Assay [11] deals with ETV5 (Homo sapiens, UniProt P41161 1-510). A digest of the protocol:
as §1

The target in assay [12] is T8, SPIC (Homo sapiens, UniProt Q8N5J4 1-248).
T8 sequence: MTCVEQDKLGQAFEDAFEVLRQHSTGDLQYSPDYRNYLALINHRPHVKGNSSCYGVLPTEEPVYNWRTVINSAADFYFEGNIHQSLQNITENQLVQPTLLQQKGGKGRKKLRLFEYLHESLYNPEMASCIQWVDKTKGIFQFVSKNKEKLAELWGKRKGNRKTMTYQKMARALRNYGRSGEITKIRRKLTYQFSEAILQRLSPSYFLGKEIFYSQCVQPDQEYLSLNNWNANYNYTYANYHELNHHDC
In a few lines: as §1

The target in assay [13] is ELF4 (Homo sapiens, UniProt Q99607 1-663). A digest of the protocol:
as §1

Assay [14] has as its target T9, ELK4 (Homo sapiens, UniProt P28324-2 1-405).
T9 sequence: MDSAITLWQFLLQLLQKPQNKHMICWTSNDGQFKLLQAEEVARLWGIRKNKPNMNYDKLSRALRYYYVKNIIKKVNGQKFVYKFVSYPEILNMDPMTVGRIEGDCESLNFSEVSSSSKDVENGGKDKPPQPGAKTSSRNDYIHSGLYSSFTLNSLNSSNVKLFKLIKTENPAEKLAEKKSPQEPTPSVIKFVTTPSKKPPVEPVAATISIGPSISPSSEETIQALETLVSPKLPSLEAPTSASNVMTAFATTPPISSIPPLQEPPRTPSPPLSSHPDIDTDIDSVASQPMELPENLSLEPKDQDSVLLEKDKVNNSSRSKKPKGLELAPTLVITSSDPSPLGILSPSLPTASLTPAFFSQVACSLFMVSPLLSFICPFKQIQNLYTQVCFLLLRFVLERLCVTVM
In a few lines:
as §1

Assay [15] concerns the target T10, ETV2 (Homo sapiens, UniProt O00321 1-342).
T10 sequence: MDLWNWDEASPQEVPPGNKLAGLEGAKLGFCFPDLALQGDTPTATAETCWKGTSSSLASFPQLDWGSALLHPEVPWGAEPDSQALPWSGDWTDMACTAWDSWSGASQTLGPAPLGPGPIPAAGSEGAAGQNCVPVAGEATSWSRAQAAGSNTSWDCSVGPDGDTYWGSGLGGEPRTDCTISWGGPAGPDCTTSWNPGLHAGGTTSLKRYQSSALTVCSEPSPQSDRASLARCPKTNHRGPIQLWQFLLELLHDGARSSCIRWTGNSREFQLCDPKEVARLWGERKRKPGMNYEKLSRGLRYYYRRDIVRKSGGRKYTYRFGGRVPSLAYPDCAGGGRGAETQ
In a few lines: as §1

For assay [16], the target named is T11, ELF3 (Homo sapiens, UniProt P78545 1-371).
T11 sequence: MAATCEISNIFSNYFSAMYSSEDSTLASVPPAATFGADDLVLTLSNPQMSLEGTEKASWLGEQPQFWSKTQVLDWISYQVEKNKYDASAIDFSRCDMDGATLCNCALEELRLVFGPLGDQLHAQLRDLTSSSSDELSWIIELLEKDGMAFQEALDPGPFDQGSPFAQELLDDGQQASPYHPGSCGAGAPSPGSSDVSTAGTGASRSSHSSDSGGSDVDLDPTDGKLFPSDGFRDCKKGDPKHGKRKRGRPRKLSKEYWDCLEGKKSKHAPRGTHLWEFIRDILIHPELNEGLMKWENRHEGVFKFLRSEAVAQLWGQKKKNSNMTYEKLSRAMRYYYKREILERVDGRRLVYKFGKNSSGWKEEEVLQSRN
A digest of the protocol: as §1

Assay [17] deals with CRX (Homo sapiens, UniProt O43186 1-299). In a few lines:
as §1

For assay [18], the target named is ETV1 (Homo sapiens, UniProt P50549 1-477). In a few lines:
as §1

Sequence of ETV1 (P50549 whole entry): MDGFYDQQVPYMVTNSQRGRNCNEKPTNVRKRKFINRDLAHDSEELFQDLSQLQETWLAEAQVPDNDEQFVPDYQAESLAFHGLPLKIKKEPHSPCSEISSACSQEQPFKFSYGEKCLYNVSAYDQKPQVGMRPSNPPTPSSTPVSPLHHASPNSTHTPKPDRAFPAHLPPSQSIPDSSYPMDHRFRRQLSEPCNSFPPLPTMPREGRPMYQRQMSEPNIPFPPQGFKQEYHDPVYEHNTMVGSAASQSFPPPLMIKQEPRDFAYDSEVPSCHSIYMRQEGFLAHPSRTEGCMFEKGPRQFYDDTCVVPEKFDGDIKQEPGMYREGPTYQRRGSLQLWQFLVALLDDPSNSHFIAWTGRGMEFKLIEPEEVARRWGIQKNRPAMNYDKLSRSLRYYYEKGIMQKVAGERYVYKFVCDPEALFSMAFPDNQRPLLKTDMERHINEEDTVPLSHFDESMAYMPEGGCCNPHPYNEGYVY
Sequence of ETV5 (P41161 whole entry): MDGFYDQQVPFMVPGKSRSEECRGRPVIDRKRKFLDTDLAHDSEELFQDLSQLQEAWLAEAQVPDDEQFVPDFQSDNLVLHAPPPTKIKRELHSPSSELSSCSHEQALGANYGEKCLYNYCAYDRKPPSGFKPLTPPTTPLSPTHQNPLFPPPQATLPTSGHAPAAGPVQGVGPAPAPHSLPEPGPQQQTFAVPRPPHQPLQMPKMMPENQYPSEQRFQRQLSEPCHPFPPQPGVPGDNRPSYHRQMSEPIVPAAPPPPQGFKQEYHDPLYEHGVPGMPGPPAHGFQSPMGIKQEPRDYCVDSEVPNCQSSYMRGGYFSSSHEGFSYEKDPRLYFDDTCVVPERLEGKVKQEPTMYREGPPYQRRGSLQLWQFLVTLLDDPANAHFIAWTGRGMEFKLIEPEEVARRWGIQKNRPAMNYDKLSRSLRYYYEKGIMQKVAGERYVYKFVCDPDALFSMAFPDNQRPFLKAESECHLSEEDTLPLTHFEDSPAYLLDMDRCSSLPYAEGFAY
Sequence of SPIB (Q01892 whole entry): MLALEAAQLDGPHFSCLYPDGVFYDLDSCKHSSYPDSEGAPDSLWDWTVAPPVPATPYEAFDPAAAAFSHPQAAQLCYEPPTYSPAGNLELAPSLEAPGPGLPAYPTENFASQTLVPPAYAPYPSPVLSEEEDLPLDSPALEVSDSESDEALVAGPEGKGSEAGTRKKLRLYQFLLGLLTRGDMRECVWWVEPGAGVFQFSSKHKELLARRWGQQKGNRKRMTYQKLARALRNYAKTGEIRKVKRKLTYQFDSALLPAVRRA
Sequence of CRX (O43186 whole entry): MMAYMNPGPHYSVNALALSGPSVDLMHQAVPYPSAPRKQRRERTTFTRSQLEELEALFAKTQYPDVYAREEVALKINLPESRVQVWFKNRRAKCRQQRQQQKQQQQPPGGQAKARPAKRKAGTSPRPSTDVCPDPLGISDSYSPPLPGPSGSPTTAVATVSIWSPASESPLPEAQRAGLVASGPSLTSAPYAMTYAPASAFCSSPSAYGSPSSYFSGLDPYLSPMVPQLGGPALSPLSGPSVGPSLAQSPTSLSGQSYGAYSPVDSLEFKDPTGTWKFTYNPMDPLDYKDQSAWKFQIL
Sequence of ELF4 (Q99607 whole entry): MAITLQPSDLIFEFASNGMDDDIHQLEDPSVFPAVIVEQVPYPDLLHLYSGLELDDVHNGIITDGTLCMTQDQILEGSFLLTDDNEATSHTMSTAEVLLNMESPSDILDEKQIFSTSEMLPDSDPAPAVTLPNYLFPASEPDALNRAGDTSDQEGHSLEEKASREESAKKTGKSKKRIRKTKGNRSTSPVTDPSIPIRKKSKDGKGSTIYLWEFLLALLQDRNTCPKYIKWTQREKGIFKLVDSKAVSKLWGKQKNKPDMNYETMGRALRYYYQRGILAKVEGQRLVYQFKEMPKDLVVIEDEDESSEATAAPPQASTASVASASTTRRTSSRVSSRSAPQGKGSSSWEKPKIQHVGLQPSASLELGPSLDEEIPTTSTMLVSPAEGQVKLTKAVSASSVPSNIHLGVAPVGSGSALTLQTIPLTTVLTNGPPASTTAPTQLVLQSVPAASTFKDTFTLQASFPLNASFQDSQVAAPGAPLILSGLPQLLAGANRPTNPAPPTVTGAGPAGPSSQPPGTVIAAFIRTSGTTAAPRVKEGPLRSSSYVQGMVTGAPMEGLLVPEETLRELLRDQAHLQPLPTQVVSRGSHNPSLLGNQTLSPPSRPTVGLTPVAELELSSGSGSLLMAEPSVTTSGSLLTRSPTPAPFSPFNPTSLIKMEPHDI

As to ACCACT, the binding signal in [1] was 1.28 fold enrichment (6-mer frequency, TF over GST control); in assay [2] it was 1.22 fold enrichment (6-mer frequency, TF over GST control); in [3], 1.35 fold enrichment (6-mer frequency, TF over GST control); in assay [4] it was 1.27 fold enrichment (6-mer frequency, TF over GST control); in assay [5], 1.31 fold enrichment (6-mer frequency, TF over GST control); in [6], 1.25 fold enrichment (6-mer frequency, TF over GST control). Moreover, the binding signal in assay [7] was 1.38 fold enrichment (6-mer frequency, TF over GST control); in assay [8] it was 1.19 fold enrichment (6-mer frequency, TF over GST control); in [9], 1.21 fold enrichment (6-mer frequency, TF over GST control); in [10] it was 1.35 fold enrichment (6-mer frequency, TF over GST control); in assay [11] it was 1.29 fold enrichment (6-mer frequency, TF over GST control); in assay [12] it was 1.38 fold enrichment (6-mer frequency, TF over GST control). In addition, the binding signal was 1.31 fold enrichment (6-mer frequency, TF over GST control) in [13]; 1.29 fold enrichment (6-mer frequency, TF over GST control) in assay [14]; 1.27 fold enrichment (6-mer frequency, TF over GST control) in assay [15]; 1.23 fold enrichment (6-mer frequency, TF over GST control) in assay [16]; 1.04 fold enrichment (6-mer frequency, TF over GST control) in [17]; 1.2 fold enrichment (6-mer frequency, TF over GST control) in [18].
